Peg3 promoter = Peg3 promoter activity inhibition; HeLa PEG-Prom luciferase reporter, luminescence, overnight; inhibition, % at 20 µM; hit rate 1.7% among 360,000; AID 588405;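 active means inhibition of at least 50% at 20 µM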
CF NFkB block = inhibitors of cystic fibrosis induced NF-kB; inhibition, % at 5 µM; hit rate 0.86% among 360,000; AID 588850; KKLEB NF-kB-GFP reporter, PAF-induced, GFP fluorescence overnight;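 active means at least 50% inhibition at 5 µM, scaled per plate between neutral and stimulator controls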;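 further: PAF is a Pseudomonas aeruginosa culture filtrate used as stimulus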
TROY signal inh = TROY signaling inhibition | Q293 LMP1-TROYcd NF-kB luciferase reporter, 4 h | inhibition, % at 10 µM | hit rate 0.98% among 360,000;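 active means compounds whose plate-normalised and pattern-corrected inhibition of the luciferase reporter signal at the single screening dose is 50% or more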
HIF-2a inh = inhibitors of HIF-2a. 786-0 RCC cells HIF-2a reporter, luciferase luminescence, overnight. inhibition, % at 18.8 µM. hit rate 0.72% among 360,000;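 active means inhibition of the luminescence signal of 40% or more relative to plate controls, in a single-dose primary screen at 18.75 µM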
KKLEB cytotox = counter-screen for CF NF-kB inhibitors: cytotoxicity; KKLEB CF airway cells viability, ATPlite luminescence, overnight; hits give low values; cells stimulated with P. aeruginosa culture filtrate; activity change (cytotoxicity), % at 5 µM; hit rate 0.36% among 360,000; AID 602141;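 active means corrected activity change at or below -50% at 5 µM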
TWEAK Fn14 block = blocks TWEAK-Fn14 interaction in a reporter cell assay. AID 1159606. hit rate 2% among 360,000. inhibition, % at 10 µM. TWEAK-stimulated Fn14 reporter cells, luciferase luminescence, 8 h; in the data active means inhibition above about 50%
Numbers stand for hits; – = inactive; · = no result shown. Most compounds without a hit are left out; they make up all but 4% or so of the library.

SMILES	Peg3 promoter	CF NFkB block	TROY signal inh	HIF-2a inh	KKLEB cytotox	TWEAK Fn14 block
O=C(O)c1ccc(N/N=C/c2ccc(F)c(F)c2)cc1	–	–	–	–	–	66.5
C=CCSc1nnc(CNS(=O)(=O)c2ccc(C)cc2)n1C	–	–	–	–	–	–
COc1ccc(/C(O)=C2/C(=O)C(=O)N(Cc3ccco3)C2c2cccs2)cc1 (configuration not stated)	–	–	–	–	–	–
Cc1ccc(C23CC4CC(CC(C(N)=O)(C4)C2)C3)cc1	–	–	–	–	–	–
COc1c2c(cc3oc(=O)c4c5ccc(O)cc5oc4c13)OC(C)(C)CC2	–	–	76.7	–	–	76.7
Oc1cc(NCCN2CCOCC2)cc2cccnc12	–	–	–	–	–	–
Cn1c(CC(=O)Nc2ccccc2F)nnc1SCC(=O)NC1=NCCS1	–	–	–	–	–	53.1
CCOc1ccccc1NC(=O)N1CCc2ccccc2C1	–	–	–	–	–	–
O=[N+]([O-])c1ccc(/C=C/c2ccc3cccc(O)c3n2)cc1	–	–	–	–	–	–
CCC(=O)C1CCCN(C(=O)c2ccc(OC3CCN(C(=O)CCOC)CC3)cc2)C1 (configuration not stated)	–	–	–	–	–	88
Cc1cc(=O)n2c3c(c4c(cc13)c(CN(C)C)cc(=O)n4C)OC2	–	–	52	–	–	–
Cc1ccc(-c2nc3ccccc3c(C(=O)NCc3cccs3)c2C)cc1	–	–	–	–	–	–
CCC(=O)NC1=C(Cl)C(=O)C(NC(=O)CC)=C(Cl)C1=O	81	–	–	96	–	–
CCNC(=O)COc1ccc(/C=C2\COc3ccccc3C2=O)cc1OC	71	–	–	–	–	–
Cc1nc(NC(=O)c2cc3ccccc3o2)sc1C	–	–	–	–	–	57
CCC(C(=O)Nc1ccc(S(=O)(=O)Nc2ncccn2)cc1)c1ccccc1 (configuration not stated)	–	–	–	–	–	86
O=C(/C=C/c1ccc(Cl)cc1)N1CCN(c2ccc([N+](=O)[O-])c(N3CCOCC3)c2)CC1	–	–	56.4	–	–	64.3
COC1C(CO)OC(n2c3c(Cl)cccc3c3c4c(c5c6cccc(Cl)c6[nH]c5c32)C(=O)NC4=O)C(O)C1O (configuration not stated)	–	–	–	–	–	–
O=[N+]([O-])c1ccc(N2CCN(Cc3ccccc3)CC2)c2c1no[n+]2[O-]	95	–	–	–	-61	–
Cc1c(NC(=O)/C(=C/c2cccs2)NC(=O)c2ccccc2)c(=O)n(-c2ccccc2)n1C	–	–	–	–	–	–
COc1ccccc1-c1cc(C(F)(F)F)nc(S(=O)(=O)CCCC(=O)O)n1	–	–	–	–	–	–
O=c1[nH]c(-c2ccccn2)cc2ccccc12	–	–	–	–	–	78.9
COc1ccccc1NC(=O)CSc1nc2n[nH]c(C)c2c(=N)n1-c1ccccc1Cl	–	–	–	–	–	62
CCOC(=O)c1c(C)n(-c2ccc(C)cc2)c2ccc(OCC(O)CNCC3CCCO3)cc12 (configuration not stated)	86	–	–	–	–	–
COC(=O)c1cccc(NS(=O)(=O)c2cccs2)c1C	–	–	–	–	–	–
SMILES	Peg3 promoter	CF NFkB block	TROY signal inh	HIF-2a inh	KKLEB cytotox	TWEAK Fn14 block
COc1ccc(-c2csc(/C(C#N)=C/Nc3ccc4c(c3)OCCO4)n2)cc1	–	62	–	–	-64	–
CCN1CCN(CC(=O)Nc2sc3c(c2C#N)CCC(C)C3)CC1 (configuration not stated)	–	–	·	–	–	78
CC1(C)NC(=O)C(CCc2ccccc2)NC1=O (configuration not stated)	–	–	–	–	–	–
CCCC(=O)Nc1cc2c3c(c1)C(C)C(=O)N3CCC2 (configuration not stated)	–	–	–	–	–	–
Cc1cccc2sc(NC(=O)C3CCN(S(=O)(=O)c4cc([N+](=O)[O-])ccc4Cl)CC3)nc12	–	–	–	–	–	53.7
COc1cc(C2C(=O)N(C3CCCC3)CC(=O)N2Cc2ccco2)ccc1OC(C)C (configuration not stated)	–	–	–	–	–	–
O=C(CN(c1ccccc1F)S(=O)(=O)c1ccccc1)Nc1ccc2c(c1)OCCO2	–	–	–	–	–	75
COc1ccc(NC(=O)CN(C)C(=O)c2cc(-c3cccs3)nn2-c2ccccc2)cc1	–	–	–	–	–	–
Cc1cc(C(=O)NNC(=O)CCCCC(=O)NNC(=O)c2cc(C)[nH]n2)n[nH]1	–	–	–	–	–	–
Cc1ccc(-c2cc(C(F)F)n3ncc(C(=O)Nc4c(C)nn(Cc5c(Cl)cccc5Cl)c4C)c3n2)cc1	–	77	–	–	-65	–
On1ccccc1=S	100	–	69	–	–	106
Cc1cc(Oc2nc3c(C)cccn3c(=O)c2/C=C(\C#N)S(=O)(=O)c2ccc(Cl)cc2)ccc1Cl	–	–	–	–	–	–
Cc1ccc(C(=O)NCC#N)cc1	–	–	–	–	–	–
Cc1nn(-c2ccccc2)c(C)c1/C=N/NC(=O)CSc1nnc(SCc2ccc(Cl)cc2)s1	–	–	–	–	–	83
O=C(NCCc1c[nH]c2ccccc12)C1CCC(Cn2c(=S)[nH]c3ccccc3c2=O)CC1 (configuration not stated)	–	–	–	–	–	61.6
C=CCn1c(O)c(N=Nc2nc3ccccc3c(=O)n2-c2ccccc2)c2ccccc21	–	–	–	–	–	–
Cc1sc2ncnc(N3CCC(C(=O)Nc4ccc(Br)cc4Br)CC3)c2c1C	–	–	56	–	–	–
Cc1cccnc1C(NC(=O)C1CCN(Cc2cn(C)c3ccccc23)CC1)c1ccc(Cl)cc1 (configuration not stated)	105.3	–	–	–	–	–
COC(=O)C1=C(Cn2cnc3ccccc32)NC(=O)NC1c1cc(C)ccc1C (configuration not stated)	–	–	–	–	–	–
O=C1OC(N2C(=O)CC[C@H]2C(=O)Nc2ccc(F)c(F)c2)c2ccccc21 (some centres not stated)	–	–	–	–	–	–
O=C(C1CCCN(S(=O)(=O)c2cccc3nsnc23)C1)N1CC=C(c2ccccc2)CC1 (configuration not stated)	–	–	–	–	–	51
O=C(COc1ccc(Br)cc1Cl)NC(=S)Nc1ccccn1	–	–	69	–	–	64
O=C(c1cc2cc(Cl)cc(Cl)c2oc1=O)N1CCOCC1	55	–	–	–	–	–
Cc1ccc(Sc2ncccc2[N+](=O)[O-])cc1	–	–	–	–	–	–
Cc1ccc(C(=O)NCCn2cc(SCC(=O)N3CCOCC3)c3ccccc32)cc1	–	–	78	–	–	86
O=c1c2ccccc2nc(/C=C/c2ccc(Br)cc2)n1CCO	–	–	–	–	–	–
Cc1cc(C)n2c(SCC(=O)Nc3ccc(F)cc3F)nnc2n1	–	–	–	–	–	–
Cc1ccc(S(=O)(=O)Nc2ccc3c(c2)OCCO3)cc1C	–	–	80.2	–	–	87.4
C=CCOc1ccc(-c2nc3c(c(=O)[nH]c(=O)n3CCCC)n2C)cc1Br	–	–	–	–	–	–
